Data on 13 compounds can be found in PubChem BioAssay (EPA / NIEHS).

Inconclusive results are not listed. Active and inactive are the calls of the source. The calls were made as follows: active = hit-call score of the fitted dose curve at least 0.9, where 1 is the maximum; inconclusive = response in the unintended direction; inactive = score below 0.9.

The target in this test is PGR (gene 5241) (UniProt P06401). In words: NVS_NR_hPR: NovaScreen (NVS) Nuclear Receptor Binding Assay for human Progestron Receptor (PR) (AID 2283360).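 Also: active means loss of bound radioligand signal versus DMSO baseline.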 The method, then: NVS_NR_hPR is a biochemical, single-readout assay that uses extracted gene-proteins from T47D in a cell-free assay. Measurements were taken 18 hours after chemical dosing in a 96-well plate.NVS_NR_hPR is one of one assay component(s) measured or calculated from the NVS_NR_hPR assay. It is designed to make measurements of radioligand binding, a form of binding reporter, as detected with scintillation counting signals by Lysate-based radiodetection technology.Data from the assay component NVS_NR_hPR was analyzed into 1 assay endpoint. This assay endpoint, NVS_NR_hPR, was analyzed in the positive analysis fitting direction relative to DMSO as the negative control and baseline of activity. Using a type of binding reporter, loss-of-signal activity can be used to understand changes in the binding as they relate to the gene PGR. Furthermore, this assay endpoint can be referred to as a primary readout, because the performed assay has only produced 1 assay endpoint. To generalize the intended target to other relatable targets, this assay endpoint is annotated to the nuclear receptor intended target family, where the subfamily is steroidal.
Chain of PGR (gene 5241) (P06401 whole entry, looked up): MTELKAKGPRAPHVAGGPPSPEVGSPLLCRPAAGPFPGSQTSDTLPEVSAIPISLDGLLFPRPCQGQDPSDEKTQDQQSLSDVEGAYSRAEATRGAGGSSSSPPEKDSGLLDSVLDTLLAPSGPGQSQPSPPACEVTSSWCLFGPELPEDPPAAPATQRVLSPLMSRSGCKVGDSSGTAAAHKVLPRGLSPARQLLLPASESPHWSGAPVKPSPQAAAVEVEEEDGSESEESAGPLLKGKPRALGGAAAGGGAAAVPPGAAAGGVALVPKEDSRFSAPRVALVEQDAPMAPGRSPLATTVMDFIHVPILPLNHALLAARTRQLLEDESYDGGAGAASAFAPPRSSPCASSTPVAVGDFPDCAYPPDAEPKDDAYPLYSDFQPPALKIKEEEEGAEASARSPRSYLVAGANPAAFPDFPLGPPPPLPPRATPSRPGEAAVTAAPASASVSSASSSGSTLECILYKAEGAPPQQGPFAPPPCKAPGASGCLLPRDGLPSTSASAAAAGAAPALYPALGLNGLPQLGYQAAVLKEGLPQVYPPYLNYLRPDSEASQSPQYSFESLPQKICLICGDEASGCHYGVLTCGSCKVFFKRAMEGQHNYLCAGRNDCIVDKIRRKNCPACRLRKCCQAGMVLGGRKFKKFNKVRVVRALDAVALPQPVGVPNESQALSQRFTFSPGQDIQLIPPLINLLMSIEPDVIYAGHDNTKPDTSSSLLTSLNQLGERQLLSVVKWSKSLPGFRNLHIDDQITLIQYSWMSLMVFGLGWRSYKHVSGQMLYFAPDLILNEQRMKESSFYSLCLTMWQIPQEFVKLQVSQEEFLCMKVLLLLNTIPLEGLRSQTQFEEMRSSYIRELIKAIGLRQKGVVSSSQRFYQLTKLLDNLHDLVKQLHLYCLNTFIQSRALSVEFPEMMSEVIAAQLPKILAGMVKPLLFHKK
Binding assays used specific radioligands (tritiated, iodinated) with non-radioactive competitive displacement ligands in agonist or antagonist protocols (as indicated) and various reference compounds and inhibitors to titrate specific binding to receptors and transporters. Most enzyme assays (CYPs, kinases, phosphatases, proteases, HDACs) used recombinant protein and specific substrates (fluorescence mostly, some colorimetric and radioactive) and inhibitors, followed by a biochemical separation of substrate and product. All assays for the biochemical HTS were initially run in duplicate at a single concentration (10 uM for CYP450 assays and 25 uM for all others). […] Each assay was run with positive and negative controls, and concurrent controls on every plate. The follow-up (secondary) screen tested active chemical-pairs in concentration series, as well as a few additional assays not tested in the primary screen, some selected negative inactives, and several cases re-run in the concentration series for confirmatory purposes.
As a reminder, the AC50 is the concentration at which the activity in the assay is half-maximal. As to `CC(C)(c1ccccc1)c1ccc(O)cc1`, the AC50 is 13.9 µM (active).
Take `Oc1c(Cl)c(Cl)c(Cl)c(Cl)c1Cl`: the call was inactive.
As for `CCC(C)(c1ccc(O)cc1)c1ccc(O)cc1`, the AC50 is 10.2 µM (active).
Same read-out and setting: the figure for `C[C@]12CCC(=O)C=C1CC[C@@H]1[C@@H]2CC[C@]2(C)C(=O)CC[C@@H]12` is 8.27 µM (active).
Consider `Oc1ccc(Cl)cc1Cl`, for which the compound was called inactive.
The same measure, in the same setting: in the case of `Cc1ccccc1[N+](=O)[O-]` it was “inactive”.
For the compound `CCC(=O)O[C@H]1CC[C@H]2[C@@H]3CCC4=CC(=O)CC[C@]4(C)[C@H]3CC[C@]12C`, the AC50 is 1.04 µM (active).
Regarding `CC(C)(O)C(=O)Nc1ccc([N+](=O)[O-])c(C(F)(F)F)c1`, the call was inactive.
Regarding `O=C(N[C@H]1CN2CCC1CC2)c1cc2ccoc2cn1`, the call was inactive.
The same measure, in the same setting: the entry for `O=NN(c1ccccc1)c1ccccc1` is “inactive”.
As for `Oc1ccc(C(c2ccc(O)cc2)(C(F)(F)F)C(F)(F)F)cc1`, the AC50 is 1.32 µM (active).
In the case of `Cc1ccc(O)c(C)c1`, the outcome was inactive.
In the case of `C[C@]12CCC(=O)C=C1CC[C@@H]1[C@@H]2CC[C@@]2(C)[C@H]1CC[C@]2(C)O`, the AC50 is 0.175 µM (active).
